Compounds with a hit are over-represented: about 0.9% of the library has one in this group of screens.
FadD28 FP inh: inhibitors of Mycobacterium tuberculosis FadD28 bisubstrate binding. FadD28 bisubstrate probe binding, fluorescence polarization. inhibition, % at 12.5 µM. 0.22% of 360,000 active. AID 588549; in the data active means inhibition above about 8.5%, passing the limit was not always enough; inconclusive means no clear call, values can overlap the other calls
RecA intein inh: inhibitors of M. tuberculosis RecA intein splicing. 0.75% of 290,000 active. cell-free RecA intein splicing, fluorescence. P9WHJ3. inhibition, % (concentration not given with the values); in the data active means inhibition above about 30%; inconclusive means no clear call, values can overlap the other calls
Target sequence (P9WHJ3 whole entry, looked up): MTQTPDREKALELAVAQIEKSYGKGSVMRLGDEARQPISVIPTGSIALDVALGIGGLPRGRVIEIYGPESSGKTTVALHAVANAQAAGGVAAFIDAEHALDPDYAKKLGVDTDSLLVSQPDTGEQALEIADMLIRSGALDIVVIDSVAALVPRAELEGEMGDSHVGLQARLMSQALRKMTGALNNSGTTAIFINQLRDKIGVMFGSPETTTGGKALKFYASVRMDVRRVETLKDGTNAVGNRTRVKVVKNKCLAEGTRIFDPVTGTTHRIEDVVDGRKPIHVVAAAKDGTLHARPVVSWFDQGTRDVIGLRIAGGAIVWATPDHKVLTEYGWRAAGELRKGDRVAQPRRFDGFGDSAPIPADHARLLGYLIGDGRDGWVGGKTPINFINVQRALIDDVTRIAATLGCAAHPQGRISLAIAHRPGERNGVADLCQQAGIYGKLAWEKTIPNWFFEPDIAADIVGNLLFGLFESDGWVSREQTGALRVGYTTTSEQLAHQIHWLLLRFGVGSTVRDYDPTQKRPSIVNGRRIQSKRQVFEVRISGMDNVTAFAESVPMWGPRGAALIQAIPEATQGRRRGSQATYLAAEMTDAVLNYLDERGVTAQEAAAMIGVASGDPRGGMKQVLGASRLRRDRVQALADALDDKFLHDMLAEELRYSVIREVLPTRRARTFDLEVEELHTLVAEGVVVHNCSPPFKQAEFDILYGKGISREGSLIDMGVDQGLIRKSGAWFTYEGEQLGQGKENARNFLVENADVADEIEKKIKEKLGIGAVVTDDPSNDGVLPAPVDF
BioA inh: BioA (M. tuberculosis) enzyme inhibition. purified M. tuberculosis BioA enzyme, plate reader. inhibition, % at 9.99 µM. 0.096% of 360,000 active; in the data active means inhibition above about 40%; inconclusive means no clear call, values can overlap the other calls
TcdB inh: TcdB glycohydrolase inhibition | P18177 | TcdB glycohydrolase enzymatic assay, plate reader | inhibition, % at 9.99 µM | 0.24% of 350,000 active; in the data active means inhibition above about 10%
Rv3671c protease: Rv3671c (M. tuberculosis) protease inhibition; inhibition, % at 5.96 µM; 0.048% of 320,000 active; AID 2606; P9WHR9; in the data active means inhibition above about 38%;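 further: extracellular domain of Rv3671c used as enzyme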
Mtb UGM inh: Mtb UDP-galactopyranose mutase inhibition | P9WIQ1 | purified UGM, fluorescence polarization probe displacement | inhibition, % at 10 µM | 0.06% of 320,000 active | AID 504406; in the data active means inhibition above about 10%, passing the limit was not always enough; inconclusive means no clear call, values can overlap the other calls
GFP chromo cs: counter-screen GFP chromophore formation inhibition | shares compounds with RecA intein inh | cell-free GFP chromophore formation, fluorescence | EC50, µM | 83% of 2,100 active; call rule not given here
Hits are given with their value; . = inactive; ? = inconclusive; / = no result given.

SMILES	FadD28 FP inh	RecA intein inh	BioA inh	TcdB inh	Rv3671c protease	Mtb UGM inh	GFP chromo cs
O=C1c2ccccc2C(=O)c2c1oc(C(F)(F)F)c2C(=O)c1ccccc1	.	39	/	/	.	.	.
CC(=O)N(C1CC(C)C(C#N)(C#N)C1(C#N)C#N)N(C)C (stereo not given)	.	81	/	.	.	.	19
O=C(NC(NC1CCS(=O)(=O)C1)C(=O)c1cccs1)c1ccccc1 (stereo not given)	/	.	/	/	.	.	/
Cc1cc(C(=O)c2ccccc2)c(NC(=O)CCl)s1	.	58.4	/	/	.	.	16.8
O=C(O)c1ccccc1Nc1cc(Cl)c2nonc2c1[N+](=O)[O-]	.	90	.	.	.	.	2.6
Cc1ccc(-n2nc(C)c(C(=O)O)n2)c(C)c1	.	.	.	/	.	.	/
O=C1C(Cl)=C(N2CCOCC2)C(=O)N1c1ccc(Br)cc1	.	52.7	.	.	.	.	2.46
O=C(C[C@H]1C=C[C@H](NC(=O)Nc2cccc(F)c2)[C@H](CO)O1)NCC1CC1	/	/	.	.	/	/	/
O=C(NN=c1c(=O)c2ccccc2c1=O)c1ccccc1	.	91.3	.	.	.	.	5.21
Cc1nnc(NC(=O)c2nc(S(=O)(=O)Cc3ccccc3C)ncc2Cl)s1	.	67.1	.	.	.	.	.
Cc1ccc(OC(=O)c2ccc([N+](=O)[O-])cc2Cl)cn1	.	32	.	.	.	.	33
O=C(O)C[C@@H]1CC[C@H]2[C@@H](COC[C@H](O)CN2S(=O)(=O)c2ccc(Oc3ccccc3)cc2)O1	/	/	.	/	/	/	/
CCCCCCCCCCOC(=O)Cn1c(COc2ccccc2C)[n+](C)c2ccccc21	.	57	.	.	.	.	7.6
O=C(Cc1ccccc1F)Nc1nc2ccccc2[nH]1	.	37.8	/	.	.	.	.
COc1ccc2c(c1)-c1nc(/N=C/c3c(O)ccc4ccccc34)sc1CC2	.	51.1	/	.	/	/	.
CC1=C(C(N)=O)C(c2cccnc2)n2nc(-c3cccc(Cl)c3)nc2N1 (stereo not given)	.	.	.	/	.	.	/
Cc1ccc(NC2=C(NCCO)C(=O)c3ccccc3C2=O)cc1	.	71	/	/	.	.	20
O=[N+]([O-])c1ccc(Nc2ccccc2O)c2nonc12	.	.	.	.	/	.	/
O=[N+]([O-])c1ccc(N2CCCC(C(F)(F)F)C2)c2ccncc12 (stereo not given)	.	33	.	.	.	.	.
CCC(=NCCO)c1c(O)n(C2CCCCC2)c(=O)[nH]c1=O	.	.	.	/	.	.	/
O=C(CCl)N1CCCC1c1ccc2c(c1)OCCO2 (stereo not given)	.	74	.	.	.	.	33
CCC(C)[C@@H](NC(=O)OC(C)(C)C)c1nnc(S(=O)(=O)Cc2cccc(C)c2)o1 (stereo not given in full)	.	36.9	/	/	/	/	30.8
Cc1ccccc1NC(=O)CSc1n[nH]c(-c2ccccn2)n1	.	.	.	.	.	.	/
Cc1noc(C)c1S(=O)(=O)N(C)C[C@@H]1OCCCC[C@@H](C)Oc2ccc(NC(=O)CCCN(C)C)cc2C(=O)N([C@H](C)CO)C[C@H]1C	/	/	.	.	/	/	/
Nc1ccc(O)cc1	/	81	/	/	.	.	31
SMILES	FadD28 FP inh	RecA intein inh	BioA inh	TcdB inh	Rv3671c protease	Mtb UGM inh	GFP chromo cs
C[C@@H]1CN([C@H](C)CO)C(=O)c2cc(NC(=O)Nc3ccc4c(c3)OCO4)ccc2O[C@@H](C)CCCCO[C@@H]1CN(C)C(=O)NC1CCCCC1	/	/	.	.	/	/	/
O=C(O)c1ccc(N/N=C/c2ccc(-c3cc(Cl)ccc3Cl)o2)cc1	.	.	.	.	.	.	/
Cc1noc(C)c1S(=O)(=O)Nc1ccc2c(c1)C(=O)N([C@@H](C)CO)C[C@@H](C)[C@H](CN(C)S(=O)(=O)c1ccccc1)OCCCC[C@@H](C)O2	/	/	.	.	/	/	/
COCC(=O)N1[C@H](CO)[C@H](c2ccc(-c3cccc(OC)c3)cc2)C12CN(C(C)=O)C2	/	/	/	.	/	/	/
O=C(Nc1cc(Cl)cc(Cl)c1)c1ccno1	.	.	.	.	.	.	/
O=C(CN1C(=O)S/C(=C\C=C\c2ccccc2)C1=O)Nc1ccccc1C(=O)O	.	60	/	.	.	.	10
N=C(N)SCc1cn(-c2ccccc2)nc1-c1ccc(Br)cc1	.	40	/	.	/	/	20
COc1cc(NS(=O)(=O)c2ccc(NC(=O)CSC3=NCCS3)cc2)nc(OC)n1	/	.	/	/	.	.	/
Cc1[nH]c2ccccc2c1CC#N	.	.	.	.	.	.	/
Cc1ccc(S(=O)(=O)/N=C2\C=C(Nc3cccc(C(=O)O)c3)C(=O)c3ccccc32)c(C)c1	.	82	.	.	.	.	.
OC(COC(c1ccc(Cl)cc1)c1ccc(Cl)cc1)CN1CCc2ccccc2C1 (stereo not given)	.	30.3	.	.	.	.	.
Cn1c(=O)c([N+](=O)[O-])c(-n2ccnc2)c2ccccc21	.	66	/	.	.	.	19
CN(c1ccc(C(=O)Nc2ccc(Cl)cn2)cc1)S(=O)(=O)c1ccccc1	.	.	/	.	.	.	/
CCc1ccc(C(=O)CN2C(=O)NC3(CCOc4ccccc43)C2=O)s1 (stereo not given)	.	/	.	.	.	.	/
Cc1ccc(S(=O)(=O)N(C)C[C@@H]2Oc3ccc(NS(=O)(=O)c4c(C)noc4C)cc3C(=O)N([C@@H](C)CO)C[C@H]2C)cc1	/	/	.	.	/	/	/
Cc1[nH]n(-c2ccccc2)c(=O)c1C(c1ccc([N+](=O)[O-])cc1)c1c(C)[nH]n(-c2ccccc2)c1=O	.	95	/	/	.	.	1.6
O=C(C[C@@H]1CC[C@@H](NC(=O)c2cnccn2)[C@@H](CO)O1)NCc1ccccc1F	/	/	.	.	/	/	/
CCCC#Cc1ccc2c(c1)O[C@@H](CN(C)C(C)=O)[C@H](C)CN([C@@H](C)CO)S2(=O)=O	/	/	.	.	/	/	/
Cc1[nH]n(-c2ccccc2)c(=O)c1C(c1ccc(O)c([N+](=O)[O-])c1)c1c(C)[nH]n(-c2ccccc2)c1=O	.	86	.	/	.	.	2.3
C[C@H](CO)N1C[C@H](C)[C@@H](CN(C)C)Oc2cc(Br)ccc2S1(=O)=O	/	/	.	.	/	/	/
Cc1cc(C)cc(CC(Cc2nc3ccccc3[nH]2)c2nc3ccccc3[nH]2)c1 (stereo not given)	.	36	/	/	.	.	.
